High-throughput results as filed in PubChem.
HEK293 tox: cytotoxicity counter-screen for GLP-1 receptor inverse agonists. HEK293 cAMP-luciferase reporter cells, luminescence, 24 h. Potency, µM (doses to about 38.3 µM), actives largely listed as inhibitors. 410,000 compounds, 0.13% hits. AID 624418;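 further: loss of luciferase light is scored as toxicity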
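1536-well qHTS counterscreen of the MLSMR; 200 cells/uL, 12 h pre-incubation, 23 nL cpd, 24 h at 37 deg C 5% CO2, luciferase detection reagent, 12 min RT, luminescence. Inhibition = undesired.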
TSHR antagonist: human thyrotropin receptor antagonism; TSHR-expressing cells, TSH-stimulated cAMP HTRF, 2 h; active compounds read low; AID 504810; P16473; 330,000 compounds, 0.2% hits; activity change, negative = inhibition, % at 11.5 µM;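 active means activity change below a set negative limit, meaning inhibition stronger than a set level, cut at about -70% in these data; inconclusive means activity change between two set negative limits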
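TSHR-expressing cells, 200/well, pre-treated with compound, then stimulated with EC80 TSH (4nM final) for 2 hours at 37 deg C. cAMP measured by competitive HTRF: anti-cAMP cryptate antibody in lysis buffer plus cAMP-d2, read after 30 minutes at room temperature.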
PTHR1 agonist: agonists of human PTHR1 parathyroid hormone receptor; HEK293 GP2 PTHR1 cells, GloSensor cAMP luminescence, 1 h; Potency, µM (doses to about 115 µM), hits mostly activators; 410,000 compounds, 0.075% hits; AID 743266; further: nearly all actives have a fitted effect of over 55% in size
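HEK-293-derived GP2 cells expressing PTHR1 and a GloSensor cAMP reporter, 3,000/well, plated overnight, given luciferin plus IBMX (each 0.5 mM as added) for 1 h at 37 °C, then compound for 1 h at 37 °C. Luminescence was read after 15 min at room temperature.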
GLP1R inv ag: GLP-1 receptor (human) inverse agonism | P43220 | HEK293 GLP-1R CRE-luciferase, luminescence, 24 h; GLP-1R form is constitutively active | Potency, µM (doses to about 38.3 µM), actives largely listed as inhibitors | 410,000 compounds, 1.6% hits; further: nearly all actives have a fitted effect of over 55% in size
Target sequence (P43220 whole entry, looked up): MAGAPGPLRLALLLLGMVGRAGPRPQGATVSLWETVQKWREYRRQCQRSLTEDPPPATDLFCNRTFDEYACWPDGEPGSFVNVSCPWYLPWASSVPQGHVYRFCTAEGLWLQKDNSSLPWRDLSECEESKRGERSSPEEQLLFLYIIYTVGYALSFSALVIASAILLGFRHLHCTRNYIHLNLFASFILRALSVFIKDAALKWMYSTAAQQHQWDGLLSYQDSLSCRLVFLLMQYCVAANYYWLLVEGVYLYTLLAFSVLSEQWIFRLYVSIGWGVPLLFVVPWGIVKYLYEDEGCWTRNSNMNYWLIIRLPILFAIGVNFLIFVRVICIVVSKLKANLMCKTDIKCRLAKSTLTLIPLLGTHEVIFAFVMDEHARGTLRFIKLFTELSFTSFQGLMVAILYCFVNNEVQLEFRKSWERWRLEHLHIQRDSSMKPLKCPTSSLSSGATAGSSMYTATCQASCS
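Using stably transfected HEK293 (constitutively active GLP-1R, cAMP-luciferase reporter), compounds were incubated 24 hr and luciferase measured by luminescence.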
GLP1R ag: GLP-1 receptor (human) agonism. P43220. HEK293 GLP-1R CRE-luciferase, luminescence, 4-6 h; cells express a hypersensitive GLP-1R form. Potency, µM (top dose mostly 45.6 µM), usual class: activators. 380,000 compounds, 0.007% hits. AID 624172
Large screens that a line does not name were inactive. Only some compounds are listed: those with a hit (about 1.8% of all), similar ones and a draw of the others. Unless noted, the call rests on the fitted dose curve; in most records, active means well fitted curve in the direction sought with a large enough effect; inconclusive means small, poorly fitted or top-dose-only effect, or another doubt; inactive means no such curve, though single readings can be large; an effect the other way counts as inactive or inconclusive.

O=C(Nc1cccc2c(=O)cc(-c3nn[nH]n3)oc12)c1ccc(OCCCCc2ccccc2)cc1	none (no result: HEK293 tox, TSHR antagonist, PTHR1 agonist, GLP1R inv ag)
CCOc1cccc2sc(N(CCCN(C)C)C(=O)c3ccc(S(=O)(=O)N(CC)Cc4ccccc4)cc3)nc12	HEK293 tox inconclusive, GLP1R inv ag 4µM
COc1ccc(-c2cc3c(=O)n(CC(=O)Nc4ccc(Br)c(C)c4)ccn3n2)cc1OC	none (no result: TSHR antagonist, GLP1R ag)
O=C(c1cc(Cl)ccc1Cl)N1CCN(c2ccccn2)CC1	none
COc1ccc(-n2c(-c3ccco3)nc3c(cnn3-c3ccc(C)cc3)c2=O)cc1	none
COc1ccc(-c2cc(C)no2)cc1S(=O)(=O)N1CCCC(C)C1 (centres undefined)	none (no result: TSHR antagonist, GLP1R ag)
COc1ccccc1C(=O)N(CCC1CCCN1C)c1nc2ccccc2s1 (centres undefined)	GLP1R inv ag 3.5µM
Cc1[nH]c2ccccc2c1C(c1ccccc1)c1ccc(Cl)s1 (centres undefined)	GLP1R inv ag 10µM (no result: TSHR antagonist, GLP1R ag)
Cc1ccc(/C=C/c2onc(C)c2S(=O)(=O)N2CCC(C(=O)N3CCN(C)CC3)CC2)cc1	GLP1R inv ag 6.3µM
CC1(C)CC(n2c(NCCO)nc3c(c2=O)C2(CCCC2)Cc2ccccc2-3)CCO1 (centres undefined)	GLP1R inv ag inconclusive
NC(=O)C1CCN(c2nc(-c3cccc(Br)c3)cs2)CC1	none (no result: HEK293 tox, PTHR1 agonist, GLP1R inv ag, GLP1R ag)
CC(=O)c1ccc(NC(=O)Cn2cc3c(n2)CCCC3)cc1	none (no result: TSHR antagonist, GLP1R ag)
COc1ccc(C=O)cc1CN1CCCN(Cc2ccc(Cl)cc2)S1(=O)=O	GLP1R inv ag 7.1µM
CN(C)CCCN(C(=O)CCc1ccccc1)c1nc2ccc(Cl)cc2s1	HEK293 tox inconclusive, GLP1R inv ag 3.5µM
Cc1ccc([N+](=O)[O-])cc1N(CC(=O)Nc1ccc(S(=O)(=O)Nc2cccc(C(F)(F)F)c2)cc1)S(C)(=O)=O	HEK293 tox inconclusive, GLP1R inv ag 1µM
Nc1nc(N)c2cc(Sc3ccc4ccccc4c3)ccc2n1	HEK293 tox inconclusive, GLP1R inv ag 10µM
CN(C)C(=O)N1CCN(S(=O)(=O)c2ccc3ccccc3c2)CC1	none
CN(C)C1(CNC(=O)C2CCN(S(=O)(=O)c3cc(Cl)ccc3Cl)CC2)CCCCC1	HEK293 tox inconclusive, GLP1R inv ag 10µM
CCOC(=O)c1c(-c2ccccc2)oc2ccc(NS(=O)(=O)c3cc(C)c(C)cc3C)cc12	GLP1R inv ag 4.5µM (no result: TSHR antagonist, GLP1R ag)
COc1ccc(-c2nnc(C3CCN(S(=O)(=O)c4cccc(Cl)c4)CC3)o2)cc1	GLP1R inv ag inconclusive (no result: TSHR antagonist, GLP1R ag)
CCN(C(=O)c1cccc(S(=O)(=O)N(C)C)c1)C12CC3CC(CC(C3)C1)C2	GLP1R inv ag inconclusive
O=S(=O)(Nc1cccc(-c2ccc(N3CCCCCC3)nn2)c1)c1ccccc1Cl	GLP1R inv ag 5µM
COc1ccc(NC(=O)C(NC(=O)Cc2cccs2)c2ccc(OC)cc2)cc1 (centres undefined)	none (no result: TSHR antagonist, GLP1R ag)
Cc1[nH]c(=S)c(C#N)c(C)c1CC(=O)c1ccc(Br)cc1	PTHR1 agonist 14µM
Cc1cc(C=O)c(C)n1-c1ccc(NC2CCCC2)c([N+](=O)[O-])c1	TSHR antagonist -100, GLP1R inv ag inconclusive
Cc1ccc(-c2cc(C(=O)Nc3nccs3)c3ccccc3n2)o1	GLP1R inv ag 10µM
CN(C)CCCN(C(=O)C1=COCCO1)c1nc2ccc(Br)cc2s1	HEK293 tox inconclusive, GLP1R inv ag 2µM
Cc1ccc(N2C(=O)CCSC23C(=O)N(Cc2ccccc2)c2ccccc23)cc1 (centres undefined)	none (no result: TSHR antagonist, GLP1R ag)
CCn1c2ccccc2c2cc(NC(=O)CNCC3CCCO3)ccc21 (centres undefined)	GLP1R inv ag 10µM
O=C(CSc1ccccc1)Nc1ccc(-c2nc3ccccc3[nH]2)cc1	GLP1R inv ag inconclusive
CCSc1ncc(Cl)c(C(=O)N(Cc2ccccc2)Cc2ccco2)n1	GLP1R inv ag 10µM (no result: TSHR antagonist, GLP1R ag)
CCn1c(=O)sc2cc(NC(=O)c3cccc(OC)c3)ccc21	none (no result: TSHR antagonist)
CN(C)CCCN(C(=O)c1ccc(S(=O)(=O)N(C)Cc2ccccc2)cc1)c1nc2cc3c(cc2s1)OCO3	HEK293 tox inconclusive, GLP1R inv ag 7.1µM
O=C(CS)Nc1ccccc1	none (no result: HEK293 tox, TSHR antagonist, PTHR1 agonist, GLP1R inv ag)
Cc1cc(C=O)c(C)n1-c1ccc(Oc2ccc([N+](=O)[O-])cn2)cc1	none
CN1/C(=C\C=C(/C#N)C(=O)Nc2ccc(Cl)cc2)C(C)(C)c2ccccc21	none
CC(C)CCC1(CCNC(C)c2cccs2)CCOC(C)(C)C1 (centres undefined)	GLP1R inv ag 7.1µM
COC(=O)c1cnn(-c2nc(OC)cc(OC)n2)c1C	none
CCOc1cccc2sc(N(CCCN(C)C)C(=O)c3ccc(S(=O)(=O)N(C)Cc4ccccc4)cc3)nc12	HEK293 tox inconclusive, GLP1R inv ag inconclusive
CCOc1ccc(NC(=O)NC23CC4CC(CC(C4)C2)C3)cc1	GLP1R inv ag 2.5µM
CCC1NC(=O)C(NC(=O)c2ncccc2O)C(C)OC(=O)C(c2ccccc2)NC(=O)C2CC(=O)CCN2C(=O)C(Cc2ccccc2)N(C)C(=O)C2CCCN2C1=O (centres undefined)	none (no result: HEK293 tox, TSHR antagonist, PTHR1 agonist, GLP1R inv ag)
COc1ccc(CCNC(=O)c2cc(=O)c3cc(C)c(C)cc3o2)cc1OC	none (no result: TSHR antagonist, GLP1R ag)
CCC1CN(C(=O)Nc2cc(Cl)ccc2C(=O)OC)c2ccccc2S1 (centres undefined)	none (no result: TSHR antagonist, GLP1R ag)
CCc1ccc(NC(=O)c2c(Cl)nc(C)c(Cl)c2C)cc1	GLP1R inv ag 3.98µM
CN(C)CCCN(C(=O)c1cccs1)c1nc2ccc(F)cc2s1	HEK293 tox inconclusive (no result: TSHR antagonist, GLP1R ag)
CCOc1ccccc1NC(=O)c1ccccc1NC(=O)c1ccco1	none
COc1ccc(C(=O)C2CCCN(Cc3cc(Cl)ccc3O)C2)c(OC)c1 (centres undefined)	GLP1R inv ag inconclusive
Cc1cc(NC(=O)CON=C(N)CC(=O)Nc2ccccc2Cl)ccc1Br	GLP1R inv ag 10µM
